Measurements taken from PubChem BioAssay (NCI).
Compounds without any hit were thinned out: in the full panel of roughly 79,000, 15% have a hit. A number with no mark means an inactive call. The source made the active and inactive calls. No stated cut-off is given here; in the data, active means growth inhibition above about 70%; inactive means the rest.

Key:
[1] = NCI Yeast Anticancer Drug Screen. Data for the rad50 strain (AID 155);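 further: 0% = growth of vehicle-only cultures of the same strain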; details: S. cerevisiae rad50 strain growth inhibition; at 50.0 µM; hits give high values
How it was run: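 Readout: growth inhibition relative to vehicle-treated cultures. Compound exposure was carried out in a genetically defined yeast strain deficient in DNA damage repair.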

[2] = NCI Yeast Anticancer Drug Screen. Data for the mec2-1 strain (AID 157); details: S. cerevisiae mec2-1 strain, at 50.0 µM, hits give high values
How it was run: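 mec2-1 yeast strain, carrying an alteration in DNA damage repair or cell cycle control, was exposed to compounds; growth inhibition was measured relative to vehicle-treated controls.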

[3] = NCI Yeast Anticancer Drug Screen. Data for the sgs1 mgt1 strain (AID 161);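 further: 0% = growth of cultures given vehicle only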; details: S. cerevisiae sgs1 mgt1 strain, at 50.0 µM, hits give high values
How it was run: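 This yeast growth screen uses a strain with defined DNA-repair lesions; compound-treated growth is compared with vehicle-treated growth.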

[4] = NCI Yeast Anticancer Drug Screen. Data for the cln2 rad14 strain (AID 165);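 further: 0% = growth equal to vehicle treated cultures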; details: S. cerevisiae cln2 rad14 strain, at 50.0 µM, hits give high values
How it was run: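 Yeast carrying cln2 and rad14 alterations (cell cycle control and DNA damage repair) were exposed to compounds. Growth inhibition was measured against vehicle-treated controls.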

[5] = NCI Yeast Anticancer Drug Screen. Data for the bub3 strain (AID 167); details: S. cerevisiae bub3 mutant strain, at 50.0 µM, hits give high values
How it was run: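 Readout: yeast growth inhibition, expressed relative to vehicle-only wells. The test organism is a mutant strain from a panel with lesions in DNA repair or checkpoint genes.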

[6] = NCI Yeast Anticancer Drug Screen. Data for the mlh1 rad18 strain (AID 175); details: S. cerevisiae mlh1 rad18 strain growth inhibition; at 50.0 µM; hits give high values
How it was run: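 Growth inhibition of the yeast strain was measured after compound exposure and expressed relative to vehicle-treated controls. The strain carries defined defects in DNA damage repair.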

Structure (SMILES) | growth inhibition [1] | growth inhibition [2] | growth inhibition [3] | growth inhibition [4] | growth inhibition [5] | growth inhibition [6]
O=C(O)C1C=CCN1 (centres undefined) | 0.8% | 1.2% | 0.15% | -6.55% | -18.6% | -3.5%
C/C(=C/C(=O)O)c1ccccc1 | 10.7% | -14.4% | 2.2% | -19.6% | -15.3% | -1.95%
COC(=O)C1=C(C)NC(C)=C(C(=O)OC)C1c1cccc(NO)c1 | 9.6% | 16.4% | 47.4% | 24% | 43.3% | 2.85%
CCN(CC)c1ccc2c(c1)Oc1cc(N(CC)CC)ccc1C2c1ccccc1C(=O)O | -10.2% | -32.6% | -1.5% | 13.8% | 3.6% | -3.45%
CNC(=O)OCc1c(COC(=O)NC)c(-c2ccc(F)cc2)n2c1CCC2 | 23.8% | 12.7% | -15.9% | 18.7% | 7.55% | 52.6%
CC(C)N1CC2CC(CN(C(=O)c3ccc(Cl)cc3)C2)C1 | -30.4% | -8.45% | -8.25% | 2.95% | -16.4% | -5.9%
CCC(=O)/C=C/c1ccccc1O | 11.6% | 9.55% | 31.4% | 17.4% | 20.4% | 13.3%
CCCCn1cnc2ccc3nc(-c4ccccc4)c(-c4ccccc4)nc3c2c1=O | 43.8% | -15.4% | 9.3% | 4.1% | 1.5% | 4.65%
ONc1ccc(Cl)cc1 | -8.85% | -11.8% | -2.7% | -10.8% | 21.1% | -6.6%
N#CC1=C(O)/C(=C\C=C\c2ccccc2)N(C(=O)c2ccccc2)C1=N | 12.2% | -7.6% | -6.2% | 10.2% | -6.85% | 19.1%
Fc1cccc(C(Nc2nncs2)Nc2nncs2)c1 | 14.1% | -0.1% | -1.7% | -11.6% | -3.8% | -4.35%
CC12C(=O)NC(c3ccccc3)(c3ccccc31)C1C(=O)N(C(N)=O)C(=O)C12 (centres undefined) | 13.9% | 7.35% | 25.6% | -3.05% | -15.2% | 4.4%
COC(=O)C(=O)C(C(=O)C(=O)Nc1ccccc1[N+](=O)[O-])c1nc2ccc([N+](=O)[O-])cc2[nH]c1=O (centres undefined) | 17.8% | 15.2% | 5% | 26.6% | 27.8% | 20.7%
c1ccc(Cn2nnnc2Nc2ccccc2)cc1 | -19.2% | -10.7% | -3.65% | 19.8% | 26.4% | 10.4%
COC1OC(C(COC(=O)c2ccccc2)OC(=O)c2ccccc2)C(OC(=O)c2ccccc2)C1OS(C)(=O)=O (centres undefined) | 5.35% | -2.55% | 28.8% | 28.4% | -0.1% | 11.6%
Cc1ccsc1/C=N/Nc1cnccn1 | 11.1% | 2.6% | 17.3% | 6.15% | 0.4% | 19.9%
C(=Nc1ccc(SSc2ccc(N=Cc3ccc4c(c3)OCO4)cc2)cc1)c1ccc2c(c1)OCO2 | 18.8% | 0.05% | -0.95% | -8.55% | 8.75% | 17.2%
CC/C(=N/NS(=O)(=O)c1ccc(C)cc1)c1ccc(O)cc1 | 22.7% | 18.1% | 7.9% | 36.8% | 25.5% | 46.6%
CC(=O)Oc1ccc(Nn2c3ccccc3c3ccccc32)c(C)c1 | 56.6% | 47.9% | 36.1% | 54.6% | 41.4% | 43%
Cc1cc(N=C2C=C(Nc3cc(C)on3)C(=O)c3ccccc32)no1 | -8.9% | -1.25% | -21.4% | 1.05% | -14.7% | 6.05%

Structure (SMILES) | growth inhibition [1] | growth inhibition [2] | growth inhibition [3] | growth inhibition [4] | growth inhibition [5] | growth inhibition [6]
Cc1ccc(S(=O)(=O)NNC(=O)c2cc(C(=O)NNS(=O)(=O)c3ccc(C)cc3)c(C)nc2C)cc1 | -1.95% | 5.3% | 6.9% | 21.8% | 8.3% | -7.8%
CCOC(=O)Cc1cc(=O)oc2cc(O)ccc12 | -22.9% | 2.3% | 4.1% | 22.7% | -1.8% | -1.1%
CCCCCC1NC(C)(C)CO1 (centres undefined) | 1.25% | -2.95% | -0.85% | 1.95% | 9.65% | 10.7%
COc1ccc(C(=O)c2cc(OC)c(OC)c(OC)c2)cc1OC | -21.9% | -27.2% | -13.8% | 0.3% | 7.45% | -10.4%
NC1(C(=O)O)CC(O)(c2ccccc2)C(O)(c2ccccc2)C1 (centres undefined) | -22.5% | -6.1% | -10% | 6.2% | 3.75% | -9.5%
ClCC1CCCO1 (centres undefined) | 23.1% | 12.6% | 31.1% | 3.35% | 24.9% | 25.6%
O=C(Nc1cccc(O)c1)Nc1ccc(Cl)cc1[N+](=O)[O-] | 98.2% (active) | 99.3% (active) | 99.2% (active) | 97.5% (active) | 83% (active) | 97.8% (active)
c1ccc2[nH]c(-c3nc4ccccc4s3)cc2c1 | -3.75% | -4.45% | 0.05% | -60.1% | -12% | 1.25%
CCN(CC)C(=S)N1C(=O)C2C3CCC(O3)C2C1=O (centres undefined) | 19.1% | 11.9% | 13.2% | 6.75% | 28.2% | -11.2%
COc1ccc2c(CC(=O)O)cc(=O)oc2c1 | 12.2% | -22.8% | 15.4% | 7.7% | 8.95% | 14.2%
CCOC(=O)N1CCN(CCO)CC1 | -19.9% | 2.65% | 2.35% | -34% | 3.05% | -8.25%
CCOC(=O)COc1c(C)cccc1Cl | 4.2% | 0.6% | -0.25% | -28.9% | -23.6% | -24.6%
CC(C)N(CC(=O)NC(=O)c1ccccc1)Cc1ccccc1 | 3.5% | -8.4% | -1.95% | -30.1% | -1.5% | -11.7%
CC1SC2=NC3=C(c4ccccc4C3=O)C(c3ccccc3Cl)N2C1=O (centres undefined) | 15.8% | 8.75% | 8.55% | 4.95% | 17.9% | 23.3%
COC(=O)C1(CCC(C)=O)CCC(C)C1=O (centres undefined) | 2.55% | -4.5% | 1.2% | 0.2% | -19.6% | -9.8%
O=C(O)CCSC1=NCCN1 | -32.8% | -44% | -26.1% | 16.6% | -42.9% | -10.6%
Cc1[nH]c(=O)c(C#N)c(C)c1-c1ccccc1 | 16.8% | -3.9% | -4.9% | 4.9% | -0.75% | 1.85%
CSc1ncnc2c1ncn2CC(=O)C1CCC2C3CCC4=CC(=O)CCC4(C)C3CCC12C (centres undefined) | 7% | -48.2% | -1.9% | -29.6% | -28.9% | 16.4%
O=P(CCCCCCCCCCP(=O)(c1ccccc1)c1ccccc1)(c1ccccc1)c1ccccc1 | -11% | 2.6% | 23.5% | 9.55% | 2.3% | 29.5%
